Among the data in PubChem BioAssay (NCATS) are Potency and Z-AUC values, retold here.

Where “and” joins values, the source holds several entries; their conditions need not be identical. Equal entries are not always repeated. Results filed as inconclusive are left out. Some structures have more than one record in an assay (separate samples or runs), and their calls can disagree. Calls of active or inactive are those of the source. Unless noted, calls come from the whole dose curve; as a rule, active = well fitted curve in the direction sought with a large enough effect; inconclusive = small, poorly fitted or top-dose-only effect, or another doubt; inactive = no such curve, though single readings can be large; an effect the other way counts as inactive or inconclusive.

The nature of assay [1]: Primary qHTS for inhibitors of nuclear receptor binding SET domain protein 2 (NSD2) in an isogenic RCH-ACV NSD2 p.E1099K mutant (9B) (AID 1645876). Note: nearly all actives have a fitted effect of over 70% in size. Note: potency is the fitted concentration of half-maximal effect.
Assay [2] addresses Phospholipid hydroperoxide glutathione peroxidase GPX4 (Homo sapiens) (UniProt P36969). Kind of assay: Primary qHTS Assay for Inhibitors of Recombinant Selenoprotein Glutathione Peroxidase 4 (GPX4) (AID 1845192). Note: nearly all actives have a fitted effect of over 65% in size. Note: potency is the fitted concentration of half-maximal effect. Summed up: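 NADPH consumption, followed by fluorescence at 340/450 nm between 0 and 15 min, reports GPX4 activity via coupled glutathione reductase (100 nM). Enzyme 200 nM was pre-exposed to compound 30 min; 0.5 mM cumene hydroperoxide and 1 mM GSH served as substrates.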
(In general: Quantitative high-throughput screening tests each substance at several concentrations.)

A short description of assay [3]: qHTS drug screen for cell cycle checkpoint inhibitors in PARPi-resistant BRCA-mutant ovarian cancer cell lines. (AID 1963452; calls by dose curve; note: potency is the fitted concentration of half-maximal effect). Conditions: PEO1/OlaR viability, CellTiter-Glo luminescence, 96 h; for Z-AUC: stronger effect = lower value. Summed up:
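PEO1, PEO4 and PEO1/OlaR ovarian cancer cells, 600 per well, exposed 96 h at 37C to a dilution series. Viability read by CellTiter-Glo luminescence, normalized to DMSO and empty wells; activity summarized as Z-AUC.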

For assay [4], the target named is Rap guanine nucleotide exchange factor 3 (Homo sapiens) (UniProt O95398). Nature of the assay: Confirmatory qHTS for antagonist of cAMP-regulated guanine nucleotide exchange factor 3 (EPAC1) (AID 1645880). Note: nearly all actives have a fitted effect of over 55% in size. Note: potency is the fitted concentration of half-maximal effect. Summed up:
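Nucleotide exchange uses 100 nM EPAC1, 250 nM RAP1B-BODIPY-GDP and 50 uM GDP, with compounds in a concentration-titration series. After 5 min at room temperature, fluorescence (480 nm ex/540 nm em) is read every 5 min for 30 min. Data are normalized to control ATA and DMSO.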

For assay [5] the target is unchanged. Kind of assay: Confirmatory qHTS for agonist of cAMP-regulated guanine nucleotide exchange factor 3 (EPAC1) (AID 1645881).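 Note: EPAC1 catalysed release of BODIPY-GDP from Rap1B seen as fluorescence loss; 100% = effect of cAMP agonist control; nearly all actives have a fitted effect of over 75% in size.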
For assay [6], the target named is Glutathione peroxidase 1 (Homo sapiens) (UniProt P07203). Nature of the assay: Primary qHTS Assay for Inhibitors of Recombinant Selenoprotein Glutathione Peroxidase 1 (GPX1) (AID 1845191). Note: nearly all actives have a fitted effect of over 65% in size. Note: potency is the fitted concentration of half-maximal effect. The procedure, abridged: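 10 nM GPX1 + cpd, 30 min RT; start w/ 1 mM GSH, 0.5 mM cumene hydroperoxide, 0.5 mM NADPH, 100 nM GR, 0.01% BSA; buffer 50 mM Tris-HCl pH 7.5, 2 mM EDTA, 150 mM NaCl; Fl 340/450, 0 & 15 min.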
Glutathione peroxidase 1 (Homo sapiens), sequence (P07203 whole entry, looked up): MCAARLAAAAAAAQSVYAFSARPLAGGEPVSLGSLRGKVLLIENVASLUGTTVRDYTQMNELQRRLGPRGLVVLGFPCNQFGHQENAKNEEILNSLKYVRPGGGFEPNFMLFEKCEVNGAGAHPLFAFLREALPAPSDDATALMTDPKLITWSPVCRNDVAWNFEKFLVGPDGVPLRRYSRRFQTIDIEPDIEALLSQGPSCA

A short description of assay [7]: Primary qHTS for inhibitors of nuclear receptor binding SET domain protein 2 (NSD2) in an RCH-ACV wild type WT cells (2C) (AID 1645877). Note: nearly all actives have a fitted effect of over 70% in size. Note: potency is the fitted concentration of half-maximal effect.
Assay [8] concerns the target Rap guanine nucleotide exchange factor 4 (Homo sapiens) (UniProt Q8WZA2). Kind of assay: Confirmatory qHTS for agonist of cAMP-regulated guanine nucleotide exchange factor 4 (EPAC2) (AID 1645884).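 Note: nucleotide exchange releases bodipy-GDP from Rap1 and this lowers its fluorescence; % is set by controls: 0 for no effect and ±100 for the full control effect; nearly all actives have a fitted effect of over 65% in size.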
[9] abbreviates: measured here: PEO1 parental Z-AUC.

Phospholipid hydroperoxide glutathione peroxidase GPX4 (Homo sapiens), sequence (P36969 whole entry, looked up): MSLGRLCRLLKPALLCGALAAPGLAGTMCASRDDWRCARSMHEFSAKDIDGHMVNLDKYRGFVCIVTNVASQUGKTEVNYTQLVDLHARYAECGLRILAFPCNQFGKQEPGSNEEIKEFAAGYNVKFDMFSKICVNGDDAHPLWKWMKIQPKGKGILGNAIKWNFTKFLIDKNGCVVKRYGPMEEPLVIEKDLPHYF
Rap guanine nucleotide exchange factor 3 (Homo sapiens), sequence (O95398 whole entry, looked up): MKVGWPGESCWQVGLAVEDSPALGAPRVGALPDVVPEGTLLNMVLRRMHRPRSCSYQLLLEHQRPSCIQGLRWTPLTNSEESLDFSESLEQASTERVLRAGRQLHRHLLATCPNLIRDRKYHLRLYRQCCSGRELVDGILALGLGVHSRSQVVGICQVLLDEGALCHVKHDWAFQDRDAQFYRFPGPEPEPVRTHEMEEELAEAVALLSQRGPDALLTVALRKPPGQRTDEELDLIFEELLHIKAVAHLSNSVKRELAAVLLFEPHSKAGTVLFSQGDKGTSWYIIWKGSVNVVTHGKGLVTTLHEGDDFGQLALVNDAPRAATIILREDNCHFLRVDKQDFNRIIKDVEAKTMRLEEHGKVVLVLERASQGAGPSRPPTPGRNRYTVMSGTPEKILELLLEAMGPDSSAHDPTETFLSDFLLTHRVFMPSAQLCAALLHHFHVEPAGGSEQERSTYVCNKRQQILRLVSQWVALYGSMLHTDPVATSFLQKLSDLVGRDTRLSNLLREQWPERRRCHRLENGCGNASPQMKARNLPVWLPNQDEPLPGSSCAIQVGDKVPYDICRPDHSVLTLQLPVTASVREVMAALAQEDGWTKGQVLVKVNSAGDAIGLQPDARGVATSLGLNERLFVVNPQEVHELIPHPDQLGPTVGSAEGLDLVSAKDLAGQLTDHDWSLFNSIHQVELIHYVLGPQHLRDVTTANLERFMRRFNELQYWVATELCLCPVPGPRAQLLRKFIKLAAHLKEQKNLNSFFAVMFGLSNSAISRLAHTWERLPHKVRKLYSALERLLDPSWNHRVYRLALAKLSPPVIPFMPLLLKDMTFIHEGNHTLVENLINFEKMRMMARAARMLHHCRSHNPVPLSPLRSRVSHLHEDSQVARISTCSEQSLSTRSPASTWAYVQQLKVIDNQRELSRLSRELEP
Rap guanine nucleotide exchange factor 4 (Homo sapiens), sequence (Q8WZA2 whole entry, looked up): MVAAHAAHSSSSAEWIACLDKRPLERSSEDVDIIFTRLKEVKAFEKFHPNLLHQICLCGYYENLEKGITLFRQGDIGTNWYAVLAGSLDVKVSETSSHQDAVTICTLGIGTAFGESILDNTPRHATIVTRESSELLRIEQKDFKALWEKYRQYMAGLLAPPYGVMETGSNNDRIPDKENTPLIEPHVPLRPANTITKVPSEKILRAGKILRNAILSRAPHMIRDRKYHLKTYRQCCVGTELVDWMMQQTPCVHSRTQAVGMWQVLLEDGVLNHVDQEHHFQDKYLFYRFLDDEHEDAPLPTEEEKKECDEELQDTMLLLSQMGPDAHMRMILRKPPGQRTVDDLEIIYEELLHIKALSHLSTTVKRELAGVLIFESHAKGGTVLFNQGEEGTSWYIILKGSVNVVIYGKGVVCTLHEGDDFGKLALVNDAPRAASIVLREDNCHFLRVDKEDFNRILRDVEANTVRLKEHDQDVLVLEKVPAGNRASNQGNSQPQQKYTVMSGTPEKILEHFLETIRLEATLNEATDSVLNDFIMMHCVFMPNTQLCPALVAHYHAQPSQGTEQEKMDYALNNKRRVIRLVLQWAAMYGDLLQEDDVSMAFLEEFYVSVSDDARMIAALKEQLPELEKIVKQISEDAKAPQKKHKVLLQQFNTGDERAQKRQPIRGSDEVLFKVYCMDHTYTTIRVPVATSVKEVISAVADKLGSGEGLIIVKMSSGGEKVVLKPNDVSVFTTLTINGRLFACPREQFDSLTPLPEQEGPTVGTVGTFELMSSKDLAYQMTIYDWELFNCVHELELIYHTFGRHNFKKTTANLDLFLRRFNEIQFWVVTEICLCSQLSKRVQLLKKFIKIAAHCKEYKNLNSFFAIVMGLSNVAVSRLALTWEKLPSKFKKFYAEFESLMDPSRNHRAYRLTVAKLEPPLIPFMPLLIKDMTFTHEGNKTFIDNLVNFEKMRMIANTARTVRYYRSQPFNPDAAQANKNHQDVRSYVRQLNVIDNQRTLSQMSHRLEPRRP

On to `CCCCCCCOc1ccc(CCC(N)(CO)CO)cc1C(F)(F)F`, for which the Potency in assay [1] was 11.8 µM (active). The Potency entry in assay [2] is “inactive”. Further, the Z-AUC is -0.8 (inactive) in assay [3], -1.22 in assay [3] (setting [9]) and -1.35 in assay [3] (measured here: PEO4 Z-AUC).

In the case of `CC(=O)C(C(c1ccccc1)c1c[nH]c2ccccc12)[N+](=O)[O-]` (stereo not drawn), the Potency entry in assay [4] and in assay [5] was “inactive” in each case.

`CC1COc2ccccc2N1S(=O)(=O)c1cc(Cl)ccc1Cl` (stereo not drawn): the Potency result in assay [4] and in assay [5] was “inactive” in each case.

On to `Cc1ccc(-n2nc(C(C)(C)C)cc2NC(=O)NCc2cc(F)ccc2Oc2ccc3c(cnn3CCO)c2)cc1`, for which the Potency in assay [1] was 16.6 µM (active). Besides, the Potency entry in assay [6] and in assay [2] was “inactive” each time. The Z-AUC was 1.04 (inactive) in assay [3], 0.682 in assay [3] (setting [9]) and 0.464 in assay [3] (measured here: PEO4 Z-AUC).

With `CC/C(=C(/c1ccc(/C=C/C(=O)O)cc1)c1ccc2[nH]ncc2c1)c1ccc(F)cc1Cl`, the Potency in assay [7] was 23.5 µM (active); in assay [2], 4.04 µM (active). In addition, the results for the Z-AUC in assay [3], in assay [3] (setting [9]) and in assay [3] (measured here: PEO4 Z-AUC) were 1.39 (inactive), 0.628 and -0.0261, respectively.

With `CC(C)(C)S(=O)(=O)c1ccc2nccc(Nc3n[nH]c4ccc(F)cc34)c2c1`, the Potency in assay [1] was 13.2 µM (active). The Potency result in assay [6] and in assay [2] was “inactive” each time. Moreover, the figures for the Z-AUC in assay [3], in assay [3] (setting [9]) and in assay [3] (measured here: PEO4 Z-AUC) were -0.44 (inactive), -0.407 and -0.499, respectively.

As for `COC(=O)N[C@H](C(=O)N1CCC[C@H]1c1ncc(-c2ccc(-c3ccc(-c4cnc([C@@H]5CCCN5C(=O)[C@@H](NC(=O)OC)C(C)C)[nH]4)cc3)cc2)[nH]1)C(C)C`, the Potency was 20.9 µM (active) in assay [7]; 16.1 µM (active) in assay [6]; 18 µM (active) and 20 µM (active) in assay [2]. Further, the Z-AUC in assay [3] is -0.519 (inactive); in assay [3] (setting [9]), -0.789; in assay [3] (measured here: PEO4 Z-AUC), -0.801.

For `CCN(C)S(=O)(=O)Nc1ccc(F)c(C(=O)c2c[nH]c3ncc(-c4cnc(C5CC5)nc4)cc23)c1F`, in assay [1], the Potency was 8.33 µM (active). Also, the Potency entry in assay [6] was “inactive”. For the same molecule, the Z-AUC in assay [3] was 0.933 (inactive); in assay [3] (setting [9]), 0.554; in assay [3] (measured here: PEO4 Z-AUC) it was 0.574.

For `O=C(c1ccc(Nc2nc(C3CC3)cn3c(-c4cn[nH]c4)cnc23)c(F)c1)N1CCOCC1`, the Potency in assay [1] is 9.34 µM (active). Further, the Potency entry in assay [6] and in assay [2] was “inactive” each time. Moreover, the results for the Z-AUC in assay [3], in assay [3] (setting [9]) and in assay [3] (measured here: PEO4 Z-AUC) were 0.98 (inactive), 0.912 and 1.07, respectively.

With `O=C1CCN(Cc2ccccc2)CCN1[C@H](COc1ccccc1)Cc1ccccc1`, the Potency result in assay [4] and in assay [5] was “inactive” each time.

As for `CC[C@@H]1[C@H](F)C(=O)N[C@@H]1COc1nccc2cc(C(N)=O)c(OC)cc12`, the results for the Potency in assay [1] and in assay [2] were 14.8 µM (active) and 18 µM (active), respectively. Further, the Potency entry in assay [6] was “inactive”. The Z-AUC in assay [3] was -0.948 (inactive); in assay [3] (setting [9]), -0.251; in assay [3] (measured here: PEO4 Z-AUC), 0.0982.

For `CC[C@H](Nc1ncnc2nc[nH]c12)c1oc2ccccc2c(=O)c1-c1cccc(F)c1`, the Potency in assay [1] was 1.32 µM (active). In addition, the Potency entry in assay [6] and in assay [2] was “inactive” in each case. The Z-AUC in assay [3] was 0.58 (inactive); in assay [3] (setting [9]) it was 0.184; in assay [3] (measured here: PEO4 Z-AUC), 0.542.

With `CN(C)c1ccc(/C=C/c2c(Cl)cnc3ccccc23)cc1`, the Potency result in assay [4] and in assay [5] was “inactive” each time.

`Nc1cc(N)cc(N)c1`: the Potency in assay [4] is 28 µM (active).

Regarding `[O-][n+]1cccc(-c2nc3c(Cl)cccc3cc2[C@@H](Nc2ncnc3cccnc23)C(F)(F)F)c1`, the Potency in assay [1] is 0.263 µM (active). For the same molecule, in assay [2], the Potency entry was “inactive”. In addition, the Z-AUC in assay [3] is -0.846 (inactive); in assay [3] (setting [9]) it was 0.42; in assay [3] (measured here: PEO4 Z-AUC), 0.695.

As for `COc1ccc(-c2ccc3c(N4CCOC[C@@H]4C)nc(N4CCOC[C@@H]4C)nc3n2)cc1CO`, the Potency in assay [1] is 0.059 µM (active); in assay [6], 18.3 µM (active); in assay [2] it was 16.1 µM (active). The figures for the Z-AUC in assay [3], in assay [3] (setting [9]) and in assay [3] (measured here: PEO4 Z-AUC) were 1.14 (inactive), 0.497 and 0.69, respectively.

For `Cc1cccc(N(C(=O)c2csnn2)C(C(=O)NCc2ccccc2)c2cccs2)c1` (stereo not drawn), the Potency result in assay [4], in assay [5] and in assay [8] was “inactive” throughout.

On to `COc1ccc(C(=O)c2ccc(OC)cc2OC)cc1`, for which the Potency result in assay [4] and in assay [5] was “inactive” throughout.

As to `COc1ccc(Cl)cc1NC(=O)CN(C)Cc1cccs1`, the Potency entry in assay [4] and in assay [5] was “inactive” each time.

As for `CCOC(=O)c1ccc(N(C(=O)c2ccccc2)c2ccccc2)cc1`, the Potency entry in assay [4] and in assay [5] was “inactive” throughout.

Turning to `C[C@H]1C[C@@H](n2c(Nc3ccc(OC(F)(F)F)cc3)nc3cc(CCC(=O)O)ccc32)CC(C)(C)C1`, the Potency entry in assay [1] was “inactive”. The Potency in assay [2] was 2.55 µM (active). The Z-AUC in assay [3] is 0.184 (inactive); in assay [3] (setting [9]) it was 0.953; in assay [3] (measured here: PEO4 Z-AUC) it was 0.855.

`Cc1ccc(Sc2ccccc2N2CCNCC2)c(C)c1`: the Potency in assay [1] is 10.5 µM (active). Also, the Potency entry in assay [2] is “inactive”. The Z-AUC was 0.87 (inactive) in assay [3], 0.0255 in assay [3] (setting [9]) and -0.0248 in assay [3] (measured here: PEO4 Z-AUC).

As to `CNC(=O)CCc1cc(-c2ccc(-c3ccc(C(F)(F)F)cc3)cc2)n(-c2ccc(N3CCNCC3)cc2)n1`, the Potency entry in assay [7] and in assay [2] was “inactive” throughout. Moreover, the Z-AUC in assay [3] was 1.07 (inactive); in assay [3] (setting [9]), -0.284; in assay [3] (measured here: PEO4 Z-AUC), 0.197.

For the molecule `C=CC(=O)Nc1ccc(F)c(-c2ncnc3[nH]cc(C(=O)OCC)c23)c1`, in assay [1], the Potency is 16.6 µM (active). The Potency result in assay [6] and in assay [2] was “inactive” throughout. Besides, the values for the Z-AUC in assay [3], in assay [3] (setting [9]) and in assay [3] (measured here: PEO4 Z-AUC) were 0.543 (inactive), 0.95 and 0.747, respectively.

For the molecule `Cc1ccc(C(=O)OCc2ccc([C@@H](CN)C(=O)Nc3ccc4cnccc4c3)cc2)c(C)c1`, the Potency in assay [1] is 4.07 µM (active). The Potency result in assay [2] was “inactive”. For the same molecule, the Z-AUC in assay [3] was -1.52 (inactive); in assay [3] (setting [9]), -0.919; in assay [3] (measured here: PEO4 Z-AUC) it was -0.26.

In the case of `CN[C@H]1CN(c2ccc3c(=O)c(C(=O)O)cn(-c4nccs4)c3n2)C[C@@H]1OC`, the results for the Potency in assay [1] and in assay [3] were 0.135 µM (active) and 1.59 µM (active), respectively. The Potency entry in assay [6] and in assay [2] was “inactive” each time. Further, the Z-AUC is -0.941 (inactive) in assay [3]; -1.7 and -1.57 in assay [3] (setting [9]); -1.25 and -1.14 in assay [3] (measured here: PEO4 Z-AUC).

`COc1ccc(SC[C@H](Cc2ccccc2)N2CC[C@@H](C)CCC2=O)cc1`: in assay [4], the Potency result was “inactive”.

As to `CN1CCN(CCCNc2ncc(Cl)c(-c3cc4c(C(=O)NC5CC5)cccc4s3)n2)CC1`, the Potency in assay [7] is 23.5 µM (active). Besides, the Z-AUC in assay [3] is -0.322 (inactive); in assay [3] (setting [9]) it was -0.452; in assay [3] (measured here: PEO4 Z-AUC) it was -0.0901.
